Data on 5 compounds can be found in PubChem BioAssay.

Assay [1] in a line: compounds binding Alexa647 anti-His antibody – biochemical, small-molecule microarray, 635 nm fluorescence, artefact control for SMM control protein annotation, primary screen (AID 1128).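 Further: score merges feature fluorescence with signal-to-noise for each printed compound spot.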 The note with it: higher = more signal.
Assay [2] deals with Human papillomavirus type 1a E7 protein (residues 1-88). Nature of the assay: HPV1a E7 small-molecule binders, primary screen, biochemical, small-molecule microarray, residues 1-88, 635 nm (AID 1129). The note with it: small-molecule microarray binding, fluorescence 635 nm; higher = more signal.
The target of assay [3] is Focal adhesion kinase 1 (Homo sapiens) (UniProt Q05397). In words: PTK2 protein binding on printed compound slides – biochemical, small-molecule microarray, 635/667 nm fluorescence, BSA, DTT, primary screen (AID 1130).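 Further: composite of spot emission at 667 nm and signal to noise over triplicate slides.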 The note with it: 635 nm fluorescence, higher = more signal.
Focal adhesion kinase 1 (Homo sapiens), sequence (Q05397 whole entry, looked up): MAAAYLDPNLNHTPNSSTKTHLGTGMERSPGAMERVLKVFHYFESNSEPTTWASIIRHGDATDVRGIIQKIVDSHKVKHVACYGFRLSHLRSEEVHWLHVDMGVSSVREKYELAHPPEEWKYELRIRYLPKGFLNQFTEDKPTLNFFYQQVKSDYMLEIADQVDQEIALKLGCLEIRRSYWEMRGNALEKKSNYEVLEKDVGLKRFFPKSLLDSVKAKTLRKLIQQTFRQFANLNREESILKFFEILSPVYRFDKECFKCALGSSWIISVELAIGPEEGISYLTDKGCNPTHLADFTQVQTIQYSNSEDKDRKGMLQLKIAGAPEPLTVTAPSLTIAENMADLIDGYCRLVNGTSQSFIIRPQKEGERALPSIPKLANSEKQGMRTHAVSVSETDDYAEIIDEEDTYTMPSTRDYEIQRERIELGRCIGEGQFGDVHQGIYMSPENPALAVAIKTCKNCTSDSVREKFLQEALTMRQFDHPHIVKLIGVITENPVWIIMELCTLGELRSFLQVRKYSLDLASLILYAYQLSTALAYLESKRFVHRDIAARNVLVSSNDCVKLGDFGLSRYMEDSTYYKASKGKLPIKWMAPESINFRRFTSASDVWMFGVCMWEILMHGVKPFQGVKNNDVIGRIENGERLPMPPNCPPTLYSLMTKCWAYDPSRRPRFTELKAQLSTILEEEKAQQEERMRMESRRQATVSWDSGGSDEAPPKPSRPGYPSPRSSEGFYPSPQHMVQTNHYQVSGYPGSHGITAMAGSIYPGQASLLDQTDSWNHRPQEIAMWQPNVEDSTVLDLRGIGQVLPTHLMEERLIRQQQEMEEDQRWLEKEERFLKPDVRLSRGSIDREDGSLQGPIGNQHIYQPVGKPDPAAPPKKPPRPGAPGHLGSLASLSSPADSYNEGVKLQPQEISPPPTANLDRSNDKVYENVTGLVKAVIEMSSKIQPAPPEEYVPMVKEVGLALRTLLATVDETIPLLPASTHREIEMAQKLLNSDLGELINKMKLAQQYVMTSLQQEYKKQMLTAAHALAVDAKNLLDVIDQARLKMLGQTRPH
The test system of assay [4] is Fibrinogen (Alexa647-labelled). In words: Alexa647-fibrinogen binding to printed small molecules – biochemical, small-molecule microarray, 635/667 nm fluorescence, artefact control for SMM control-protein annotation, profiling panel (AID 1131).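 Further: z-score merges 667 nm fluorescence with per-spot signal-to-noise over triplicate slides.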 The note with it: fibrinogen-A647 binding fluorescence, higher = more signal.
The target in assay [5] is Follistatin (Homo sapiens) (UniProt P19883). In words: FST protein binding to printed compounds – biochemical, small-molecule microarray, 635/667 nm fluorescence, primary screen (AID 1132). Particulars: 635 nm fluorescence, higher = more signal.
Follistatin (Homo sapiens), sequence (P19883 whole entry, looked up): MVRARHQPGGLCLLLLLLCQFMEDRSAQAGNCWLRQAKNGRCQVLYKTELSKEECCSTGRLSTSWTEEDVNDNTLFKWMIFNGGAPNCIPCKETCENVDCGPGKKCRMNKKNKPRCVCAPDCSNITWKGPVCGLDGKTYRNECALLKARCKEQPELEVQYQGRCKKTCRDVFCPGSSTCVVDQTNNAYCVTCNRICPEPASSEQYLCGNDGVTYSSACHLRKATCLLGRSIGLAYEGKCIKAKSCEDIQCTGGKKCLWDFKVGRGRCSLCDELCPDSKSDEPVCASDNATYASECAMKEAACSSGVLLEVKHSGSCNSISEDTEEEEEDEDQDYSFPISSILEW
Assay [6] has as its target Fibroblast growth factor 2 (Homo sapiens) (UniProt P09038). In words: basic fibroblast growth factor binding to printed compounds – biochemical, small-molecule microarray, 635/667 nm fluorescence, primary screen (AID 1133). Particulars: FGF2, fluorescence 635/667, higher = more signal.
The nature of assay [7]: JC-1 mitochondrial potential readout, lung cancer cells – cell-based, A549, JC-1 fluorescence, basal, 24 h, 100 nL, profiling panel (AID 1138).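 Further: A549 lung adenocarcinoma cells under basal conditions with no added stimulus; test concentration not given here.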 The note with it: higher = more signal.
Another assay relates to Lefty1. In words: Lefty1 protein binding to printed compounds – biochemical, small-molecule microarray, 635/667 nm fluorescence, primary screen (AID 1139). The note with it: fluorescence 635/667, higher = more signal.
For assay [8], the system named is wheat germ agglutinin (Triticum aestivum), Alexa647-labelled. Nature of the assay: Alexa647-WGA lectin binding to printed small molecules – biochemical, small-molecule microarray, 635/667 nm fluorescence, artefact control for SMM control-protein annotation, profiling panel (AID 1140).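 Further: score merges 667 nm feature emission with signal to noise over triplicate slides.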 Particulars: WGA-A647 binding, 635 nm fluorescence, higher = more signal.
Assay [9] addresses Luciferin 4-monooxygenase (Photinus pyralis) (UniProt P08659). Nature of the assay: inhibition of purified Photinus pyralis luciferase – biochemical, luminescence, purified enzyme, 2006 set, primary screen (AID 1141).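 Further: cell-free assay with purified firefly luciferase at 100 ng per well in PBS; test concentration not given here.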 Particulars: purified firefly luciferase, SteadyGlo luminescence, 30 min; higher = more signal, called active from +8 up or from −8 down.
For assay [10], the system named is Wnt5a (protein binding on small-molecule microarray). Nature of the assay: small molecules binding Wnt5a protein – biophysical, small-molecule microarray, 635/667 nm fluorescence, primary screen (AID 1142).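 Further: fluorescence read at 667 nm with signal to noise per printed feature.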 Particulars: 635 nm fluorescence, higher = more signal.
Assay [11] in a line: ATP-based viability of Huh7 replicon cells – cell-based, CellTiter-Glo luminescence, basal, 48 h, cytotoxicity control for HCV replication inhibitor project, primary screen (AID 1143).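 Further: Huh7 hepatoma cells carrying a hepatitis C replication reporter with no stimulus; test concentration not given here.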 Particulars: higher = more signal, called active from +8 up or from −8 down. Background: Replicon systems follow genome replication, usually without infectious particles.
The nature of assay [12]: Pseudomonas biofilm growth suppression – PAO1 strain, BacTiter-Glo luminescence, LB-PBS, primary screen (AID 1144). The note with it: P. aeruginosa PAO1 biofilm, 12 h, higher = more signal.
A short description of assay [13]: basal CRE-LacZ reporter activity in PC12 – cell-based, unstimulated, primary screen (AID 1145). The note with it: no forskolin, luminescence, 4.5 h, higher = more signal, called active from +8 up or from −8 down.
Assay [14] can be described thus: forskolin-driven CRE-LacZ activity in PC12 – cell-based, CRE-LacZ reporter, forskolin-stimulated, primary screen (AID 1146).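 Further: PC12 cells with 6xCRE LacZ reporter stimulated by forskolin 10 µM; beta-galactosidase reporter signal reflecting CREB driven transcription.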 The note with it: luminescence, 4.5 h, higher = more signal, called active from +8 up or from −8 down.
Assay [15] has as its target Streptavidin (Streptomyces avidinii) (UniProt P22629). In words: compounds binding control protein streptavidin – biophysical, small-molecule microarray, 635/667 nm fluorescence, artefact control for SMM compound annotation, primary screen (AID 1147).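 Further: signal reflects streptavidin binding to arrayed compounds as a control protein.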 Particulars: higher = more signal.
A short description of assay [16]: probe aInhba binding on compound microarray – biochemical, small-molecule microarray, 635/667 nm fluorescence, primary screen (AID 1148).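 Further: score merges 667nm spot fluorescence with signal-to-noise for antibody binding to printed compounds.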 Particulars: higher = more signal.
In assay [17] the target is Torsin-1A (Homo sapiens) (UniProt O14656). Nature of the assay: TOR1A wild-type binding on microarray – cell lysate, small-molecule microarray, lysate, 635/667 nm, primary screen (AID 1149). Particulars: COS7 hTOR1A-WT lysate, 635 nm fluorescence, higher = more signal.
Torsin-1A (Homo sapiens), sequence (O14656 whole entry, looked up): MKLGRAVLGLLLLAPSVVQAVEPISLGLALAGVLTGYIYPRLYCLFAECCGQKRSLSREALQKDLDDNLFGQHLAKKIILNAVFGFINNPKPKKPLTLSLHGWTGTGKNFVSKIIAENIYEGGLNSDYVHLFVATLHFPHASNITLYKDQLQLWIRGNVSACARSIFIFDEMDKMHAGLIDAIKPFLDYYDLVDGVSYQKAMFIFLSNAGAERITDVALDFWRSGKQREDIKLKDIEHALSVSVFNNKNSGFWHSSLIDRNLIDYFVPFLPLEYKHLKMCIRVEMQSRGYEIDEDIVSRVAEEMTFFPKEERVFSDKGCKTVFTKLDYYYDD
Assay [18] shares this target. In words: torsin A mutant lysate binding on microarrays – cell lysate, small-molecule microarray, COS7 lysate, 635/667 nm fluorescence, primary screen (AID 1150).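 Further: score pools 667 nm emission and signal to noise measuring lysate protein binding.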 Particulars: COS7 hTOR1A mutant lysate, 635 nm fluorescence, higher = more signal.
Assay [19] relates to Sonic hedgehog protein (Shh). In words: Sonic hedgehog microarray binding compounds – biochemical, small-molecule microarray, 635/667 nm fluorescence, primary screen (AID 1151).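 Further: Shh protein binding to compounds spotted on small-molecule microarray slides; score combines spot fluorescence intensity with signal-to-noise across triplicate slides.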 Particulars: 635 nm fluorescence, higher = more signal.

Activity calls are given as the source filed them. Unless noted, how the calls were made is not given here.

Luciferin 4-monooxygenase (Photinus pyralis), sequence (P08659 whole entry, looked up): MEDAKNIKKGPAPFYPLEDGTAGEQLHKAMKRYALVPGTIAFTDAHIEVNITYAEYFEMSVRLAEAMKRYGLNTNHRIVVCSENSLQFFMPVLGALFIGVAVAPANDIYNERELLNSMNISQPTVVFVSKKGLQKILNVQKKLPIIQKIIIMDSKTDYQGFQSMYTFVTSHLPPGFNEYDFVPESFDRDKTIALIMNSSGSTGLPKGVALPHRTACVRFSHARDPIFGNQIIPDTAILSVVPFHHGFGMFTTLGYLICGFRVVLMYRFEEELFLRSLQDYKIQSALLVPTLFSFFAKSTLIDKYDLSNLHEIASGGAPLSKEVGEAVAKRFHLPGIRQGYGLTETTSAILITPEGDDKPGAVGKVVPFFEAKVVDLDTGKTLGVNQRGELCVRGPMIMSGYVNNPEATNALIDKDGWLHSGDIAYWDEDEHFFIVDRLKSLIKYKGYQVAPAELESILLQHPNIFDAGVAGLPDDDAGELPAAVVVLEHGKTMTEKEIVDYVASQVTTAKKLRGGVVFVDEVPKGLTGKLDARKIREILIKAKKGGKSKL
Streptavidin (Streptomyces avidinii), sequence (P22629 whole entry, looked up): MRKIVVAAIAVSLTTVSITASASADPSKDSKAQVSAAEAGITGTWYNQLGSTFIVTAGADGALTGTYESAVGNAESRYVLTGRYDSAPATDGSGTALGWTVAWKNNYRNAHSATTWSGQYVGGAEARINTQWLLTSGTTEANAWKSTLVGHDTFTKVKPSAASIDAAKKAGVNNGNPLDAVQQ
Fibroblast growth factor 2 (Homo sapiens), sequence (P09038 whole entry, looked up): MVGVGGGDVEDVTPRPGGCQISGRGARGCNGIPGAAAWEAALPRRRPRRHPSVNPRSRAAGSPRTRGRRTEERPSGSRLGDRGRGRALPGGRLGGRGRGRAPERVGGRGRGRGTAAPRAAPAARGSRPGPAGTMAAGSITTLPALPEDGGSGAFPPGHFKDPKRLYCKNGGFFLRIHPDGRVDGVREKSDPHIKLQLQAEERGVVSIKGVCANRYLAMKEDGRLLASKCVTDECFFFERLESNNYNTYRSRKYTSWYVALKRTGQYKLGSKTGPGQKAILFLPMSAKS

For `O=C1O[C@@H](c2ccccc2)[C@@H](c2ccccc2)N2[C@@H](c3ccccc3OCCO)[C@]3(C(=O)Nc4ccc(C#CCCO)cc43)[C@@H](C(=O)Nc3nc4ccccc4s3)[C@H]12`, the composite z-score in assay [1] is 2.3; in [2], 1.21; in assay [3] it was 0.487; in assay [4], 0.956; in assay [5] it was 1.33; in assay [6] it was 0.737. In addition, the composite z-score with Lefty1 was 1.55; in assay [8], 1.23; in assay [10], 0.559; in [15], 1.39; in [16] it was 0.269; with Torsin-1A (Homo sapiens) [17], 0.515. For the same compound, the composite z-score in the assay with Torsin-1A (Homo sapiens) [18] amounted to 0.585; in assay [19], 1.36. The z-score in assay [7] is -2.04; in assay [9], -0.778 (inactive); in assay [11], -0.975 (inactive); in assay [12], -0.562 (inactive); in assay [13], -0.671 (inactive); in assay [14], 0.308 (inactive).
Regarding `COC(=O)[C@H](Cc1ccccc1)N1CC(/C=C/C2CC2)=C[C@@H]1[C@@H](O)Cc1ccccc1`, the composite z-score in assay [1] is 0.303; in assay [2], 1.14; in assay [3], 0.28; in assay [4] it was 0.971; in assay [5] it was 0.958; in assay [6] it was 0.418. Besides, the composite z-score amounted to 1.26 in the assay with Lefty1; 0.982 in [8]; 0.624 in assay [10]; 0.756 in assay [15]; 0.0471 in assay [16]; 0.957 in the assay with Torsin-1A (Homo sapiens) [17]. Besides, the composite z-score was -0.038 with Torsin-1A (Homo sapiens) [18] and 1.81 in assay [19]. Also, the z-score in assay [7] was 0.33; in assay [9], -0.186 (inactive); in assay [11], -1.63 (inactive); in assay [12], -1.18 (inactive); in assay [13] it was 3.31 (inactive); in assay [14] it was 5.89 (inactive).
`COc1ccccc1CN1C(=O)c2ccccc2[C@](Cc2ccccc2I)(C(=O)NC(C)C)[C@@H]1c1ccc(CO)cc1`: the composite z-score in assay [1] is 1.94; in assay [2], 1.24; in [3], 0.629; in assay [4], 0.983; in assay [5] it was 1.14; in [6], 0.506. The composite z-score is 0.773 in the assay with Lefty1; 1.16 in assay [8]; 0.449 in assay [10]; 1.13 in assay [15]; 0.0422 in [16]; 0.667 with Torsin-1A (Homo sapiens) [17]. The composite z-score is 1.08 with Torsin-1A (Homo sapiens) [18] and 1.78 in [19]. Moreover, the z-score in assay [7] was 1.86; in assay [9] it was 1.35 (inactive); in assay [11], -3.63 (inactive); in assay [12] it was 0.0633 (inactive); in assay [13], -0.0243 (inactive); in assay [14], 1.08 (inactive).
As for `COCCOC(=O)N1C(=O)[C@@]2(c3cc(C#CCC(C(=O)OC)C(=O)OC)ccc31)[C@H](c1ccc(OCCO)cc1)N1[C@H](c3ccccc3)[C@H](c3ccccc3)OC(=O)[C@H]1[C@@H]2C(=O)N1CCN(c2ncccn2)CC1`, the composite z-score is 1.94 in assay [1]; 1.25 in [2]; -0.0555 in assay [3]; 0.947 in assay [4]; 1.36 in [5]; 1.23 in assay [6]. In addition, the composite z-score in the assay on Lefty1 came to 1.29; in [8], 0.939; in assay [10], 0.672; in [15], 0.945; in assay [16] it was 0.122; with Torsin-1A (Homo sapiens) [17], 1.19. Further, the composite z-score with Torsin-1A (Homo sapiens) [18] was found to be 0.6; in assay [19], 2.09. Moreover, the z-score is -1.48 in [7]; -0.506 (inactive) in assay [9]; -4.96 (inactive) in assay [11]; -1.65 (inactive) in [12]; -1.42 (inactive) in assay [13]; -0.912 (inactive) in [14].
Turning to `C=CC[C@@]1(C(=O)O)N=C(c2ccc(OCCCO)cc2)O[C@@H]1c1ccccc1`, the composite z-score in [1] was 3.53; in assay [2], 1.15; in assay [3] it was 0.3; in assay [4], -0.184; in assay [5], -0.759; in assay [6], -0.893. The composite z-score in the assay with Lefty1 is -0.726; in assay [8], 1.27; in assay [10], 1.45; in assay [15] it was -1.72; in assay [16], -0.231; in the assay with Torsin-1A (Homo sapiens) [17], 4.37. In addition, the composite z-score in the assay with Torsin-1A (Homo sapiens) [18] is 4.32; in [19], -0.198. Besides, the z-score in assay [7] is 0.959; in assay [9], -0.171 (inactive); in [11], 0.0076 (inactive); in [12], -0.385 (inactive); in assay [13], -0.491 (inactive); in assay [14], -1.2 (inactive).
